RGS12 GoLoco inh: qHTS Assay for Inhibitors of RGS12 GoLoco Motif Activity (Red Fluorophore) | AID 880, 2007 | Gai1:RGS12 GoLoco peptide FP, rhodamine, 10 min | 0.44% of 230,000 active | Potency, µM (doses to about 61.6 µM), for inactives: at the highest dose activity, negative = inhibition, hits mostly inhibitors; active = well fitted inhibition curve with a large enough effect, not every such curve was filed as active; inactive = no such curve, though single readings can be large or run the other way; also: potency is read from the fitted curve at half-maximal effect; % is scaled to controls: 0 for no effect and ±100 for the full control effect; nearly all actives have a fitted effect of over 30% in size
VDR inhibitor: Inhibitors of the vitamin D receptor (VDR): qHTS | VDR-SRC2-3 peptide fluorescence polarization, 2 h | Potency, µM, without a hit: max response, negative = inhibition, usual class: inhibitors | 0.93% of 400,000 active | AID 504847, 2011; also: potency is read from the fitted curve at half-maximal effect; % is scaled to controls: 0 for no effect and ±100 for the full control effect
Target sequence (P11473 whole entry, looked up): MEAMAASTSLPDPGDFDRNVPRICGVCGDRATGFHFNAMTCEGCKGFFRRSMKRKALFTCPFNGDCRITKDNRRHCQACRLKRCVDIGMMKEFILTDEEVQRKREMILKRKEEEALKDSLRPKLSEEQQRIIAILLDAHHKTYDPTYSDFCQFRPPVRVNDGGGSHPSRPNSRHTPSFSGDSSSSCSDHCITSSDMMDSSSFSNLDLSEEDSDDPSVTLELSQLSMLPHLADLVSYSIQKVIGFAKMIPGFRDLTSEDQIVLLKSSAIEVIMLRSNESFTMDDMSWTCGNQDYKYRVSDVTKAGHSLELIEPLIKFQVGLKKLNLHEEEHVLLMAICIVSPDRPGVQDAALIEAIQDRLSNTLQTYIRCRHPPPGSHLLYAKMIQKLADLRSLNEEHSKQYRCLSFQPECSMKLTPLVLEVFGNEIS
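Inhibition of the VDR/SRC2-3 peptide interaction is quantified by fluorescence polarization. Compounds (23 nl, pintool) incubate with the reagents for 2 hours at ambient room temperature.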
HTT cytoprotect: qHTS Multiplex Assay to Identify Dual Action Probes in a Cell Model of Huntington: Cytoprotection (ATP) | PC12 HTT-Q103 induced, cytoprotection, ATP luminescence, 40 h | Potency, µM (series often up to 56.4 µM), without a hit: cytoprotection (ATP increase), actives largely listed as activators | 0.14% of 230,000 active; also: potency is read from the fitted curve at half-maximal effect; % of control where 0% means no effect; nearly all actives have a fitted effect of over 45% in size
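Cells were plated at 1500 per well in phenol red-free DMEM with 5% equine and 5% calf serum. Tebufenozide (100 nM final) and compounds were added, then ATPlite reagent, and luminescence was read.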
FBPA coupling cs: qHTS Assay for Inhibitors of Fructose-1,6-bisphosphate Aldolase from Giardia Lamblia: Coupling assay counterscreen; coupling enzyme system counterscreen, AmpLite Red fluorescence; activity change, negative = inhibition, % at 58.2 µM, hits read low; 0.67% of 290,000 active; in the data active = activity change below about -30%; also: % is scaled to controls: 0 for no effect and ±100 for the full control effect
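Compounds tested against the coupling enzymes alone at 57.5 uM final; readout was AmpLite Red fluorescence (525/598 nm) after 20 min at RT.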
KDM4E inh: qHTS Assay for Inhibitors of Human Jumonji Domain Containing 2E (JMJD2E) | Lysine-specific demethylase 4E (Homo sapiens), B2RXH2 | JMJD2E catalytic domain, FDH-coupled NADH fluorescence (FDH is formaldehyde dehydrogenase) | Potency, µM (titrated, usually from 57.1 µM), for the others: at the top dose activity change, negative = inhibition, actives largely listed as inhibitors | 1.6% of 230,000 active | AID 2147, 2009; active = well fitted inhibition curve with a large enough effect, not every such curve was filed as active; inconclusive = small, poorly fitted or top-dose-only effect, or another doubt; inactive = no such curve, though single readings can be large or run the other way;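 also: potency is read from the fitted curve at half-maximal effect; 0% = wells with enzyme and -100% = buffer wells without enzyme; nearly all actives have a fitted effect of over 50% in size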
Target sequence (B2RXH2 1-337 limits assumed): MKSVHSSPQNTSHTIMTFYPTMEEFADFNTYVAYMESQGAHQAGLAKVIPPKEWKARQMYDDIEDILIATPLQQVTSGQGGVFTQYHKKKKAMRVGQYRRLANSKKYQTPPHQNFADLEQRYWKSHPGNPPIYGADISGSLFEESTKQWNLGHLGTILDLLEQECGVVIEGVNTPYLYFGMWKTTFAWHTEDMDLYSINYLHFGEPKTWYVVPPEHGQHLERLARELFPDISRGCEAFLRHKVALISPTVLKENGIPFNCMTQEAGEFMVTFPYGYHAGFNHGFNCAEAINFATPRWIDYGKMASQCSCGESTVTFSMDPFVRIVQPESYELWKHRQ
HttQ103 aggreg: qHTS Multiplex Assay to Identify Dual Action Probes in a Cell Model of Huntington: Aggregate Formation (GFP). PC12 HttQ103-GFP aggregates, Acumen cytometry, 40 h. Potency, µM (top dose mostly 46.1 µM), without a hit: top-dose activity change, negative = inhibition, usual class: inhibitors. 1.1% of 220,000 active. AID 1688, 2009; also: potency is read from the fitted curve at half-maximal effect; % is scaled to controls: 0 for no effect and ±100 for the full control effect; nearly all actives have a fitted effect of over 60% in size
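Using laser scanning cytometry, GFP-positive aggregates were counted after lysis of PC12 cells induced with 100 nM tebufenozide to express HTT exon 1 Q103–GFP. Compounds were tested in titration.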
VDR confirm: qHTS for Inhibitors of the vitamin D receptor (VDR): Hit Validation in Primary Screen; shares compounds with VDR inhibitor; VDR-coactivator inhibition assay, qHTS confirmation; Potency, µM, usual class: inhibitors; 89% of 840 active; also: potency is read from the fitted curve at half-maximal effect
VDR FP fluor: qHTS for Inhibitors of the vitamin D receptor (VDR): Hit Validation using a Fluorescein Assay | shares compounds with VDR inhibitor | VDR-coactivator binding, fluorescein fluorescence polarization | Potency, µM (titrated, usually from 57.1 µM), for the others: top-dose activity change, negative = inhibition, hits mostly inhibitors | 48% of 840 active; also: potency is read from the fitted curve at half-maximal effect
VDR bla reporter: qHTS for Inhibitors of the vitamin D receptor (VDR): Hit Validation using a Beta-Lactamase Assay. shares compounds with VDR inhibitor. 23% of 840 active. AID 602202, 2012. VDR beta-lactamase reporter cells, FRET ratio; cells co-treated with VDR agonist LG190178. Potency, µM (highest dose often 46.1 µM), inactives show at the highest dose activity change, negative = inhibition, actives largely listed as inhibitors; also: potency is read from the fitted curve at half-maximal effect; % is scaled to controls: 0 for no effect and ±100 for the full control effect
VDR cytotox: qHTS for Inhibitors of the vitamin D receptor (VDR): Hit Validation using a Cytotoxicity Assay; shares compounds with VDR inhibitor; cytotoxicity counter-screen, cell viability, qHTS; Potency, µM (series often up to 48.3 µM), for the others: at the highest dose activity change, negative = cytotoxicity, actives largely listed as cytotoxic; 18% of 840 active;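 also: potency is read from the fitted curve at half-maximal effect; plate controls were DMSO for no effect and high-concentration cycloheximide for full effect; nearly all actives have a fitted effect of over 75% in size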
* hit, by the source's call; ? = inconclusive; / = no result given; [ ] = another dose, or the depositor's remark. A selection: hits, their analogues and other compounds. The true share with any hit is near 2.3%. Unless noted, calls follow the shape of the dose curve; as a rule, active = well fitted curve in the direction sought with a large enough effect; inconclusive = small, poorly fitted or top-dose-only effect, or another doubt; inactive = no such curve, though single readings can be large; an effect the other way counts as inactive or inconclusive.

SMILES	RGS12 GoLoco inh	VDR inhibitor	HTT cytoprotect	FBPA coupling cs	KDM4E inh	HttQ103 aggreg	VDR confirm	VDR FP fluor	VDR bla reporter	VDR cytotox
C=C(C)[C@@H]1C2=CC(C(=O)OC)=C(C[C@@H](C(=C)C)[C@H]3O[C@H]3C3=C[C@H]1OC3=O)O2	/	20µM*	/	/	/	/	7.1*	14µM*	?	17µM*
Cc1ccc(C(=O)N2C(=S)C(c3ccc(F)cc3)=NC23CCN(C)CC3)cc1	/	?	-4%[10 µM]	0	-14%	?	18*	22µM*	26µM*	?
CS(=O)(=O)c1nc(-c2ccccc2)cc(C(F)(F)F)n1	-10%	?	?	3	-26%	4.5µM*	8.9*	4.5µM*	18µM*	24µM*
O=C(Cn1cc(SCc2ccc(Cl)cc2)c2ccccc21)N1CCCC1	/	11%	/	/	/	/	/	/	/	/
CSc1nnc(NC(=O)c2nc(S(=O)(=O)Cc3ccccc3F)ncc2Cl)s1	/	20µM*	/	2	/	/	6*	7.9µM*	7.3µM*	11µM*
Cc1ccccc1CS(=O)(=O)c1nnc([C@H](Cc2ccccc2)NC(=O)OC(C)(C)C)o1	-17%	20µM*	-131%	-12	8%	?	6*	3.5µM*	?	?
N#CC1=C2SCN(Cc3ccco3)CN2C(=O)CC1c1cccc2ccccc12 (stereo unspecified)	-25%	?	-18%[0.074 µM]	-17	?	5%	/	/	/	/
CC(=O)N1CCOc2cc(S(=O)(=O)Nc3cccc(C(F)(F)F)c3)c(Cl)cc21	/	-1%	/	/	/	/	/	/	/	/
COc1ccc(/C=C2/C(=O)N(c3c(F)c(F)c(F)c(F)c3F)N=C2C)cc1	/	50µM*	/	-2	/	/	?	18µM*	15%	22%
Cc1ccc(C(=O)Oc2oc(-c3ccco3)nc2C=Nc2ccc(Cl)cc2)cc1	5%	50µM*	-37%	-3	-4%	7%	11*	?	-4%	1%
CCN1CCN(C(=O)Nc2cc(Cl)ccc2OC)CC1	5%	0%	0%[10 µM]	-1	9%	-4%[9.22 µM]	/	/	/	/
Cc1ccc(C(=O)c2ccc([N+](=O)[O-])cc2)cc1	0%	0%	12%	0	-4%	-31%	/	/	/	/
O=[N+]([O-])/C=C/c1cn(Cc2ccc(F)cc2)c2ccccc12	-6%	20µM*	-103%	0	-2%	?	6.7*	?	21µM*	?
O=C(c1ccc(-c2ccccc2)cc1)c1ccc([N+](=O)[O-])cc1	-2%	/	1%[10 µM]	3	7%	1%[9.22 µM]	/	/	/	/
CCN(CC)c1ccc(/C=C/C(=O)c2cccnc2)cc1	-6%	12%	-17%	-1	2%	-10%	/	/	/	/
CC(C)(C)C1C/C(=C/c2ccccn2)C(=O)/C(=C/c2ccccn2)C1 (stereo unspecified)	3%	?	-164%	0	-5%	?	2.5*	2µM*	1µM*	12µM*
O=C(/C=C/c1ccc([N+](=O)[O-])cc1)c1cccs1	11%	?	8%[10 µM]	1	2%	12%[9.22 µM]	?	7.1µM*	?	-9%
CN(C)c1ccc(C(CNC(=O)Cc2ccc(Cl)cc2)N2CCOCC2)cc1 (stereo unspecified)	/	13%	/	/	/	/	/	/	/	/
Cc1ccc(C(c2cc(Cl)c3cccnc3c2O)N2CCN(C)CC2)cc1 (stereo unspecified)	/	45µM*	/	-5	/	/	19*	?	-28%	?
Cc1cc(C)c(NC(=O)C2CCCN(C(=O)c3cnn(-c4ccccc4)c3-n3cccc3)C2)c(C)c1 (stereo unspecified)	/	2%	/	/	/	/	/	/	/	/
CCOC(=O)c1cnc(-c2ccccc2)nc1N1CCOCC1	0%	-4%	-30%	1	3%	1%	/	/	/	/
O=C(/C=C/c1ccc(OCc2ccccc2)c(OCc2ccccc2)c1)c1cccnc1	21%	?	3%[1.9 µM]	9	-10%	21%	7.1*	4µM*	-14%	-5%
CCCCCCCC[N+](CCCCCCCC)(CCCCCCCC)CCCCCCCC	5%	/	-91%	/	/	/	/	/	/	/
Cc1ccc(Sc2ccc(/C=C3/C(=O)NN(c4ccccc4)C3=O)o2)cc1	6%	?	-16%[10 µM]	2	-1%	-14%[9.22 µM]	/	/	/	/
CCOc1cc(/C=C\c2[nH]c(=O)[nH]c(=O)c2[N+](=O)[O-])ccc1OC(C)CC (stereo unspecified)	-3%	11µM*	2.5µM*	13	0%	?	8.4*	175%	?	19%
CCCCC1=CC2=CC(=O)C(C)(OC(=O)CC)C(=O)C2=CN1c1cccc(C#N)c1 (stereo unspecified)	0%[14.2 µM]	-22%	-17%[10 µM]	2	-5%[11.4 µM]	/	/	/	/	/
CC(Cc1c[nH]c2ccccc12)NC(N)=O (stereo unspecified)	-6%	2%	-18%	1	-5%	3%	/	/	/	/
CCOC(=O)c1c2c(n(-c3ccc(OC)cc3)c1C)C(=O)C(=O)c1ccccc1-2	/	18µM*	/	/	/	/	12*	11µM*	5.8µM*	6.3µM*
CCc1ccc(NC(=O)CN2C(=O)C3CCCN3c3ccc(S(=O)(=O)N(CC)CC)cc32)cc1 (stereo unspecified)	/	-1%	/	/	/	/	/	/	/	/
